Screens (PubChem BioAssay)
Mtb bLac sens: beta-lactam sensitization of Mtb H37Rv; AID 434955; M. tuberculosis H37Rv growth with meropenem, percent inhibition; inhibition, % at 25 µM; 330,000 tested, 0.27% active; call rule not given here;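 further: growth measured after seven days incubation then overnight dye step; 0% = bacteria only wells and 100% = bacteria with antibiotic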
DUSP3 inh: DUSP3 (human) phosphatase inhibition; inhibition, % at 13.3 µM; P51452; 290,000 tested, 0.52% active; AID 1654; recombinant VHR phosphatase, pNPP absorbance; in the data active means inhibition above about 50%
Target sequence (P51452 whole entry, looked up): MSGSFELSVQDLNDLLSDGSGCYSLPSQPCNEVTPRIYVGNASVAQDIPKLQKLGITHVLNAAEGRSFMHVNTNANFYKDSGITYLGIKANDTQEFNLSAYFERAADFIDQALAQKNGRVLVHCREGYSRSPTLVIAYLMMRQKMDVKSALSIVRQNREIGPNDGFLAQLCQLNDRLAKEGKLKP
GDH-TPI counter-1: inhibits GDH-TPI coupling enzymes, artifact for Mtb FBA screen | inhibition, % at 4.8 µM | AID 588335 | 360,000 tested, 1.2% active | GDH-TPI coupled enzyme counterscreen, NADH absorbance; in the data active means inhibition above about 30%;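 further: 0% = DMSO wells and 100% = wells lacking the enzyme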
Mtb FBA inh: Mtb fructose-bisphosphate aldolase inhibition. purified M. tuberculosis FBA, fluorescence read-out. P9WQA3. inhibition, % at 1 µM. AID 588726. 360,000 tested, 2.3% active;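 further: 0% = vehicle and 100% = reference inhibitor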
Mtb hypoxia inh: reduces hypoxia-regulated biosensor signal in M. tuberculosis; fluorescence inhibition, % (no concentration beside the values); 300,000 tested, 0.1% active; M. tuberculosis hypoxia-regulated fluorescent reporter, fluorescence; in the data active means fluorescence inhibition mostly above about 23%, no sharp cut-off; inactive means mostly below about 17%
Mtb FBA inh conf: confirmation of M. tuberculosis fructose-bisphosphate aldolase inhibitors; purified M. tuberculosis FBA, fluorescence read-out; 5,600 tested, 78% active; shares compounds with Mtb FBA inh; inhibition, % at 1 µM;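 further: 0% = vehicle wells and 100% = reference inhibitor wells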
GDH-TPI counter-2: inhibits GDH-TPI coupling enzymes, flagging Mtb FBA hits | shares compounds with Mtb FBA inh | AID 652141 | 5,600 tested, 81% active | GDH-TPI coupled enzyme counterscreen, fluorescence | inhibition, % at 1 µM; in the data active means inhibition above about 10%
The depositor's hits bear a star; ? = inconclusive; . = not tested or not shown; + = active, no number. The list is not random: actives were taken first. Their share in the collection is about 3.6%. Unless noted, no stated cut-off is given here; in the data, active means inhibition above about 27%; inactive means the rest.

SMILES	Mtb bLac sens	DUSP3 inh	GDH-TPI counter-1	Mtb FBA inh	Mtb hypoxia inh	Mtb FBA inh conf	GDH-TPI counter-2
COc1ccc(-c2sc3cc4c(cc3c2C#Cc2ccc(N)cc2)OCO4)cc1	58	.	26	66*	6	70*	66*
Cn1c(=O)c2cc(NC(=S)NC3CC3)ccc2n1C/C=C/c1ccccc1	.	.	7	34*	.	70*	54*
COc1ccc(C2C3C(=O)N(C(C)(C)C)C(=O)C3[C@]3(CC(C)C)C(=O)N(c4cccc(F)c4)C(=O)N23)cc1 (stereo partly specified)	.	.	.	.	3	.	.
CCCC(CC)Sc1nc2c([nH]1)c(=S)n(C)c(=O)n2C (stereo unspecified)	.	.	20	4	.	.	.
Cc1csc(=NC(=O)c2ccccc2)n1C	1	-10	10	0	.	.	.
Cc1cccc(C2C3C(=O)N(Cc4ccccc4)C(=O)C3[C@]3(CC(C)C)C(=O)N(c4cccc(F)c4)C(=O)N23)c1 (stereo partly specified)	.	.	.	.	15	.	.
c1csc(C2Nc3ccccc3-c3nc4ccccc4n32)c1 (stereo unspecified)	?	2	22	58*	8	138*	97*
COc1cccc(C(=O)Oc2ccc3ccc(=O)oc3c2)c1	0	18	15	59*	-5	154*	141*
COc1cccc2cc(C(=O)NCc3ccco3)c(=O)oc12	47	7	12	1	12	.	.
Nc1nc2c(c(=O)[nH]1)CN(Cc1ccccc1)CC2	4	.	20	53*	-1	108*	99*
Cn1c(=O)c2nc(Cl)c(-c3ccccc3)nc2n(C)c1=O	-1	-2	8	33*	8	152*	105*
COc1ccc(-c2ccc3c(c2)CN(C(=O)CCc2ccccc2)Cc2cnnn2-3)cc1	.	.	.	63*	.	+	173*
CCOC(=O)C1=CCC2c3c(c4ccccc4n3C)C(=O)C1N2Cc1ccccc1 (stereo unspecified)	.	.	.	.	10	.	.
Cc1cc(C)c2c(N)c(C(=O)Nc3nccs3)sc2n1	-13	15	13	105*	14	151*	110*
Cc1cc(-c2nc3ncccc3o2)ccc1NC(=S)NC(=O)c1ccco1	4	26	11	33*	5	39*	32*
O=C1[C@H]2C(c3ccccc3)=NN(c3ccccc3)[C@H]2C(=O)N1c1ccccc1	-2	32	1	31*	14	67*	59*
Cn1c(C(=O)N2CCC(C(=O)N3CCN(Cc4ccc5c(c4)OCO5)CC3)CC2)cc2sccc21	-3	15	8	-1	0	.	.
CCCCNC(=O)c1ccc2c(OCC)n(CCCC)nc2c1	9	21	-3	65*	8	93*	61*
CCOC(=O)c1c(C)oc2c1c(CN1CCN(CCO)CC1)c(O)c1ccccc12	.	6	4	3	4	.	.
O=S(=O)(c1cccc(Cl)c1)N1CN(CC2CCCO2)c2nc3ccccc3nc21 (stereo unspecified)	0	2	21	36*	3	188*	146*
COc1cccc(-n2c(SCC(=O)N3CCOCC3)nnc2-c2c[nH]c3ccccc23)c1	5	21	11	5	5	.	.
COc1cccc2c(=O)c(SC(F)(F)C(F)C(F)(F)F)c(C)[nH]c12 (stereo unspecified)	1	26	14	35*	4	114*	100*
CCOc1ccc(NC(=O)c2cc3cc4ccc(OC)cc4nc3o2)cc1	18	41	8	0	4	.	.
CC(=O)ON=C1C(=O)N(Cc2ccc(C)cc2)c2ccccc21	.	.	.	.	5	.	.
CCOC(=O)c1c(NC(=O)CN2C(=O)NC3(CCCCC3C)C2=O)sc(C)c1CC (stereo unspecified)	-7	.	7	-2	8	.	.
O=C(CC(=O)NN=Cc1ccc(C(=O)O)cc1)NCCc1ccccc1	.	.	.	.	9	.	.
CC(=O)ON=C(N)c1cnn2c(C(F)(F)F)cc(C(F)(F)F)nc12	.	.	.	.	-9	.	.
Cn1c(=O)c2cc(NC(=O)Nc3cccnc3)ccc2n1-c1ccc(C(C)(C)C)cc1	.	.	5	31*	.	27	14*
CCOc1ccc(NC(=O)c2cc3cc4ccc(C)cc4nc3o2)cc1	4	23	.	.	8	.	.
